# Compound activity deposited in PubChem by The Scripps Research Institute Molecular Screening Center.
# Rows were chosen to be rich in hits. Some 4.5% of all compounds tested hit in one or more screens of this group.
# hcDAF-12 act – activators of H. contortus DAF-12 nuclear receptor | HEK293 hcDAF-12 lit1-tk-luc reporter, luminescence; 0% DMSO, 100% Δ7-dafachronic acid | activation, % at 6.8 µM | 370,000 compounds, 1.4% hits | AID 652067;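 active = activation above the mean of all tested compounds plus 3 SD, cut at about 5.5% in these data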;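 note: 100% = response to 3 µM Δ7-dafachronic acid high control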
# DAX1 inh-1 – NR0B1 (DAX1) inhibition; HEK293 Gal4-DAX1 luciferase reporter, luminescence; inhibition, % at 6.75 µM; 340,000 compounds, 0.99% hits;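 active = inhibition above the mean over all tested compounds plus 3 SD, cut at about 4.2% in these data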;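 note: 0% = DAX1-transfected cells with DMSO and 100% = empty-vector control cells with DMSO; inhibition shows as a rise in luminescence from relieved DAX1 repression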
# Target sequence (P51843 207-470 limits assumed): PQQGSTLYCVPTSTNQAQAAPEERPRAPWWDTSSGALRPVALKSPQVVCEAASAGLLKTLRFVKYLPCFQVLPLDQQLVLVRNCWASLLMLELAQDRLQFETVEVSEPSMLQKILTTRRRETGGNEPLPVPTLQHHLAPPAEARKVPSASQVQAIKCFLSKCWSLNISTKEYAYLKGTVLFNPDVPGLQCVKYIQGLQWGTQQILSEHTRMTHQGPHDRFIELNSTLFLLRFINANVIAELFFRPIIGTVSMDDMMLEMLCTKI
# FXN GAA850 act – frataxin GAA850 promoter activation. HEK293 lucGAA850 FXN promoter luciferase reporter, 24 h; percent of 10 µM SAHA response. activation, % at 6 µM. 360,000 compounds, 0.56% hits. AID 540364;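 active = activation above the average of all compounds screened plus 3 SD, cutoff fixed separately per campaign, cut at about 7.5% in these data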;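 note: 0% = DMSO wells and 100% = 10 µM SAHA wells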
# ssDAF-12 act – activates DAF-12 receptor from parasite S. stercoralis; activation, % at 6.8 µM; HEK293 ssDAF-12/GRIP1 lit1-tk-luc reporter, luminescence; % of 3 µM dafachronic acid response; AID 652126; 370,000 compounds, 1% hits;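 active = activation above the mean over all tested compounds plus 3 SD, cut at about 0.9% in these data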;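 note: 0% = DMSO-only wells and 100% = 3 µM delta7-dafachronic acid wells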
# hgDAF12 agonist – activates the H. glycines DAF-12 receptor ligand-binding domain. HEK293 GAL4-hgDAF12 UAS-luciferase reporter, agonist luminescence; normalized to butyrate control. activation, % at 6.8 µM. 370,000 compounds, 1.8% hits;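 active = activation above a cutoff set at the mean of all screened compounds plus 3 SD, cut at about 10% in these data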;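 note: 0% = DMSO wells and 100% = sodium butyrate wells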
# DAX1 inh-2 – DAX1 (NR0B1) inhibition, primary screen; HEK293T StAR-luciferase reporter, SF-1/DAX-1 repression relief; 370,000 compounds, 1.1% hits; AID 652010; inhibition, % at 6.8 µM;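 active = inhibition above the mean over all tested compounds plus 3 SD, cut at about 3.6% in these data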;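 note: 0% = DAX-1 cells with DMSO and 100% = cells lacking DAX-1 with DMSO; higher inhibition means more luminescence from relief of DAX-1 repression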
# The depositor's hits bear a star; . = not tested or not shown.
SMILES,hcDAF-12 act,DAX1 inh-1,FXN GAA850 act,ssDAF-12 act,hgDAF12 agonist,DAX1 inh-2
Cc1ccc(CNC(=O)CCc2ccc(S(=O)(=O)NC3CCCCC3)cc2)cc1,5.8*,0,1,-2,-3,0
COc1cccc(C2CCCCN(C)C2=O)c1 (stereo not drawn),-2,4.6*,0,-2,0,1
CCCOc1ccc(C(=O)CCNc2cccc(Cl)c2)cc1,-1,1,5,1.4*,5,0
COc1cccc(CNC(=O)[C@H]2CCCN2C(=O)[C@H]2CCCN2C(=O)c2ccccc2C(F)(F)F)c1,0,.,.,-2,-1,0
CC1=C(C(=O)Nc2ccccn2)C(c2ccccc2Cl)NC(=S)N1 (stereo not drawn),2,1,6,-1,11*,2
Cc1ccccc1C(=O)Oc1ccc2ccc(O)cc2c1,2,4.7*,3,-1,10*,1
Cc1ccc(C(=O)N2CCC(C(=O)NC3CCCC3)CC2)cc1,0,4.3*,3,0,-1,0
CC(Oc1cc2oc(=O)c3c(c2cc1Cl)CCC3)C(=O)N1C[C@H]2C[C@@H](C1)c1cccc(=O)n1C2 (stereo partly drawn),-3,1,0,-1,3,1
COc1ccc2nc(SCC(=O)N3CCNC3=O)[nH]c2c1,2,2,1,-1,11*,3
CC(C)CNC(=O)c1cc(-c2ccc3c(c2)OCO3)on1,3,3,3,0,9,3
O=C(O)c1oc2ccc(Br)cc2c1-n1cccc1,1,7.0*,0,-1,0,0
CN1C(=O)c2cc(NC(=O)Cc3ccccc3)ccc2OC[C@H]2O[C@H](CC(=O)O)CC[C@H]21,0,.,.,-1,1,0
Cc1cc(NC(=O)c2cccs2)ncc1NC(=O)C(C)(C)C,3,2,3,1.1*,10,3
CCn1c(=O)c(C(=O)Nc2ccccc2C)c(O)c2ccccc21,4,1,2,1.4*,3,0
O=C(c1ccccc1)c1ccc(C(=O)N2CCOCC2)cc1,-3,1,1,0,1,0
Cc1cc(-c2onc3ccc(Cl)cc23)ccc1O,6.2*,0,0,0,7,0
O=C(NC(Cc1c[nH]c2ccccc12)C(=O)OCC(=O)c1cccc2ccccc12)c1cccs1 (stereo not drawn),6.1*,1,0,-1,3,0
O=C(Nc1ccc(-c2cn3c(n2)SCC3)cc1)c1ccc2ccccc2n1,-4,-2,-2,-3,-3,-4
CC(=O)Nc1nc(C)c(-c2csc(Nc3cccc([N+](=O)[O-])c3)n2)s1,-4,-4,-9,-3,2,-2
O=C(CCn1nnc2ccccc21)N1CCN(Cc2ccc3c(c2)OCO3)CC1,-1,.,.,-2,-3,-1
CC1=C(C(=O)OCCBr)C(c2cccc3ccccc23)NC(=O)N1 (stereo not drawn),-1,-1,0,-1,0,1
O=C(CNC(=S)N(Cc1ccccc1)Cc1cccs1)NCc1ccc(F)cc1,6.4*,-1,1,-2,-4,-1
CCn1c(C)nc2cc(NC(=O)Nc3cccc(C(C)=O)c3)ccc21,1,1,0,0,12*,0
O=C(O)C1Cc2[nH]cnc2C(c2cccc([N+](=O)[O-])c2)N1 (stereo not drawn),-1,0,-3,-1,-4,0
CC(C)C(NC(=O)[C@H](Cc1ccc(O)cc1)NC(=O)OC(C)(C)C)P(=O)(O)OC(Cc1ccccc1)C(=O)O (stereo partly drawn),-1,.,.,-2,1,.
Cc1cc(C)n(C(C)CC(=O)Nc2ccc3c(c2)OCO3)n1 (stereo not drawn),-1,0,-1,0,3,0
CCS(=O)(=O)N1CCc2nc(-c3ccccc3)sc2C1,3,4.9*,5,0,12*,2
CCOC(=O)N1CCC(N2CC34C=CC(O3)C(C(=O)Nc3ccc(C)cc3)C4C2=O)CC1 (stereo not drawn),1,4.5*,0,-1,0,1
